Experiment [1] relates to Zika virus NS2B-NS3 protease. Nature of the experiment: Primary screen GU AMC qHTS for Zika virus inhibitors (AID 1347154).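 Further: 0% = no-inhibitor control and -100% = no-enzyme control; nearly all actives have a fitted effect of over 70% in size.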 Put shortly: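 Unlinked Zika NS2B hydrophilic domain/NS3 protease domain noncovalent complex (25 nM final) in 10 mM Tris-HCl pH 8.0, 0.01% Tween 20, with AMC peptide substrate. Fluorescence (ex 340, em 450 nm) change over 15 min, room temperature; percent inhibition fitted to 4-parameter Hill equation.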

A short description of experiment [2]: Primary qHTS for small molecule stabilizers of the endoplasmic reticulum resident proteome: Secreted ER Calcium Modulated Protein (SERCaMP) assay (AID 1508630). Further: on the % scale 0 is the no-effect control and ±100 the full control effect. In outline:
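GLuc-SERCaMP-expressing SH-SY5Y cells, pretreated 16 h with compound, are challenged with thapsigargin to empty ER calcium stores; after 4 h, coelenterazine is added directly to the medium and luminescence is imaged.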

Experiment [3] in a line: Counterscreen qHTS for small molecule stabilizers of the endoplasmic reticulum resident proteome: GLuc-NoTag assay (AID 1508627). Further: potency means the concentration at half of the fitted maximal effect.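 On activity change, negative = inhibition: SH-SY5Y cells given compound then 100 nM thapsigargin to empty ER calcium; 0% = thapsigargin alone and -100% = DMSO vehicle control.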 Put shortly: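 SH-SY5Y cells stably expressing constitutively secreted GLuc (no SERCaMP tag) were pre-incubated 5 h, treated with compound for 19 h, then 100 nM thapsigargin for 4 h at 37C; medium GLuc read by coelenterazine luminescence.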
A short description of experiment [4]: Primary qHTS for inhibitors of nuclear receptor binding SET domain protein 2 (NSD2) in an isogenic RCH-ACV NSD2 p.E1099K mutant (9B) (AID 1645876). Further: potency means the concentration at half of the fitted maximal effect; nearly all actives have a fitted effect of over 70% in size.
A short description of experiment [5]: Primary qHTS for inhibitors of nuclear receptor binding SET domain protein 2 (NSD2) in an RCH-ACV wild type WT cells (2C) (AID 1645877). Further: potency means the concentration at half of the fitted maximal effect; nearly all actives have a fitted effect of over 70% in size.
Experiment [6] addresses Catechol O-methyltransferase (Homo sapiens) (UniProt P21964). Nature of the experiment: Confirmatory Screen for Target Class Profiling of Small Molecule Inhibitors of Methyltransferases (AID 1745852; calls by dose curve; further: potency means the concentration at half of the fitted maximal effect). As to conditions: MTase-Glo luminescence, SAH detection, recombinant enzyme; measured here: COMT max response; stronger effect = lower value.
Experiment [7] addresses Guanidinoacetate N-methyltransferase (Homo sapiens) (UniProt Q14353). The experiment is described as above. As to conditions: activity change, negative = inhibition: at 57.3 µM (top of the series) unless noted.
Experiment [8] has as its target Nicotinamide N-methyltransferase (Homo sapiens) (UniProt P40261). The description is as above. As to conditions: MTase-Glo luminescence, SAH detection, recombinant enzyme; measured here: NNMT max response; stronger effect = lower value.
For experiment [9], the target named is Phenylethanolamine N-methyltransferase (Homo sapiens) (UniProt P11086). The experiment is described as above. As to conditions: MTase-Glo luminescence, SAH detection, recombinant enzyme; measured here: PNMT max response; stronger effect = lower value.
For experiment [10], the target named is Glutathione peroxidase 1 (Homo sapiens) (UniProt P07203). Nature of the experiment: Primary qHTS Assay for Inhibitors of Recombinant Selenoprotein Glutathione Peroxidase 1 (GPX1) (AID 1845191). Further: on the % scale 0 is the no-effect control and ±100 the full control effect; nearly all actives have a fitted effect of over 65% in size. In outline: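 Recombinant GPX1 (10 nM final) was preincubated with compound for 30 min at room temperature, then reacted with 1 mM GSH, 0.5 mM CHP, 0.5 mM NADPH and 100 nM glutathione reductase; NADPH fluorescence (340/450 nm) was read at 0 and 15 min.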

For experiment [11], the target named is Cytochrome P450 1A2 (Homo sapiens) (UniProt P05177). As to the kind of experiment: p450-cyp1a2 (AID 410; calls by dose curve; further: potency means the concentration at half of the fitted maximal effect). In outline:
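Human CYP1A2 (20nM) demethylated Luciferin-ME at its Km (100uM) in 100mM KPO4. After 10 min compound preincubation, NADPH regeneration ran the reaction 60 min at room temperature. Luciferin was read by luminescence, normalized to 57 uM furafylline.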

In experiment [12] the target is Glucocorticoid receptor (Homo sapiens) (UniProt P04150). As to the kind of experiment: GR-GFP Redistribution (AID 450;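 active means compounds whose dose series gives a full or clear partial fitted curve of increased nuclear translocation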; further: potency means the concentration at half of the fitted maximal effect). As to conditions: U2OS GR-GFP nuclear translocation, laser cytometry, 2 h.
Glucocorticoid receptor (Homo sapiens), sequence (P04150 whole entry, looked up): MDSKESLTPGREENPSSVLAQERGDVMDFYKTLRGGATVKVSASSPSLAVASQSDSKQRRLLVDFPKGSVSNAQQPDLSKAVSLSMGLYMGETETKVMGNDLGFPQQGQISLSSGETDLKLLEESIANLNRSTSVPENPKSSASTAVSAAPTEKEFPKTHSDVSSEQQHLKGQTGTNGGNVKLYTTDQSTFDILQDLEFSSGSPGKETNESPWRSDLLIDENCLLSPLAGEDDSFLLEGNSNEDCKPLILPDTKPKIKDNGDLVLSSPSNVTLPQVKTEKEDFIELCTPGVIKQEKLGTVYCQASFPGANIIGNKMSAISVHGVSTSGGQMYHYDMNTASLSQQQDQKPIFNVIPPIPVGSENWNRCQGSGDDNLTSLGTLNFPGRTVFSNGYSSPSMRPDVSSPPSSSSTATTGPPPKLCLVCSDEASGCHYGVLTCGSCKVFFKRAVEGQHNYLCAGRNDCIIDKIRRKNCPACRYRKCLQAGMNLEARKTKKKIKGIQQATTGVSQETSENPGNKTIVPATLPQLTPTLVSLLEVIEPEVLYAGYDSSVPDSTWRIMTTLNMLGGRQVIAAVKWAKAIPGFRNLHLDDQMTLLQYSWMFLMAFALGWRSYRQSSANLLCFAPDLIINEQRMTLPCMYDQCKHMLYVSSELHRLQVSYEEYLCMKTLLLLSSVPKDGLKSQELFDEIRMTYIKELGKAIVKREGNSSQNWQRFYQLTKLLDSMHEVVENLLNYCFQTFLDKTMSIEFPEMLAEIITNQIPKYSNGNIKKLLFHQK
Experiment [13] shares this target. Nature of the experiment: GR-EFC Redistribution (AID 451; calls by dose curve; further: potency means the concentration at half of the fitted maximal effect). The settings on record: CHO-K1 GR-EFC translocation, beta-gal luminescence, 2 h. In outline:
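CHO-K1 cells stably expressing nuclear-localized β-gal enzyme acceptor and GR fused C-terminally to the enzyme donor fragment; ligand-driven nuclear translocation restores β-gal by complementation. Compounds titrated up to 46 uM final, 2 h at 37 °C; luminescence read.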

The target of experiment [14] is Mitogen-activated protein kinase 10 (Mus musculus) (UniProt Q61831). Nature of the experiment: JNK3 AlphaScreen Assay (AID 530; active means well fitted curve in either direction with a large enough effect, not every such curve was filed as active;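 further: kinase came from lysate of stimulated human HepG2 cells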; further: potency means the concentration at half of the fitted maximal effect;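 on activity change, negative = inhibition: signal reports phosphorylation of biotinylated GST-cJun 1-79 at Ser73 with 10 µM ATP; on the % scale 0 is the no-effect control and ±100 the full control effect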). Put shortly: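 JNK3 came from HepG2 lysates pre-activated with IL-1beta and TNF-alpha and phosphorylated biotinylated GST-cJun (1-79) at 10 uM ATP, pH 7.6, room temperature. Compounds were titrated. AlphaScreen signal used anti-phospho-cJun (Ser73) antibody.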

In experiment [15] the target is Cytochrome P450 3A4 (Homo sapiens) (UniProt P08684). As to the kind of experiment: qHTS Assay for Activators of Cytochrome P450 3A4 (AID 885). Further: nearly all actives have a fitted effect of over 65% in size. In outline:
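Human CYP3A4 (20 nM) with Luciferin-PPXE at 25 uM (its KM) in 200 mM KPO4; 10 min compound preincubation, then NADPH regeneration and 60 min reaction at RT. Luciferin read by luminescence; normalized to 57 uM ketoconazole full inhibition.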

Experiment [16] deals with Cytochrome P450 2D6 (Homo sapiens) (UniProt P10635). Nature of the experiment: qHTS Assay for Inhibitors and Substrates of Cytochrome P450 2D6 (AID 891). Further: potency means the concentration at half of the fitted maximal effect; nearly all actives have a fitted effect of over 60% in size. Put shortly: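 Human CYP2D6 (5 nM) with 30 uM Luciferin-ME EGE (at Km) in 100 mM KPO4, compound preincubated 10 min, then NADPH regeneration system for 60 min at room temperature. Luciferin read by luminescence; normalized to 1.43 uM quinidine.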
Cytochrome P450 2D6 (Homo sapiens), sequence (P10635 whole entry, looked up): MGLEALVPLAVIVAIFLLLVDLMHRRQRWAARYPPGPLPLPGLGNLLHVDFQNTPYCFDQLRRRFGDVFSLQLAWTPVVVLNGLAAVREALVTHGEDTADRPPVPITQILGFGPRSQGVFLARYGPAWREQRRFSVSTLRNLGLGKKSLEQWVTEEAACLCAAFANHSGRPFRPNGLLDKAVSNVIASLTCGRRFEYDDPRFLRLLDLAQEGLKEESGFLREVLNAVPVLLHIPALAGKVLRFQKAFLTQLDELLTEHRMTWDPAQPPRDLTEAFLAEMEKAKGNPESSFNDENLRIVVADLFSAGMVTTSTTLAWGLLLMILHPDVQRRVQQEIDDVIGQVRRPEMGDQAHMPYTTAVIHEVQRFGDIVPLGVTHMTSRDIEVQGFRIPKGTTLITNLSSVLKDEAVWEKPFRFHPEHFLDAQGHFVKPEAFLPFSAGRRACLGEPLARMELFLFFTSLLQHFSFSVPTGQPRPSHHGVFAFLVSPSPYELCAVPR

Experiment [17] has as its target DNA dC->dU-editing enzyme APOBEC-3G (Homo sapiens) (UniProt Q9HC16). Nature of the experiment: qHTS for inhibitors of Vif-A3G interactions: Validation (AID 588379). Further: potency means the concentration at half of the fitted maximal effect. On activity change, negative = inhibition: 0% is about no effect. Put shortly:
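HeLa cells stably expressing Vif and A3G-eYFP, 700 cells/well, incubated overnight at 37 deg C, then exposed to compound overnight at 37 deg C. Inhibition of Vif-mediated degradation read as increased yellow fluorescence (Ex 488/Em 500-530) by laser-scanning cytometry.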

Experiment [18] concerns the target 3',5'-cyclic-AMP phosphodiesterase 4B (Homo sapiens) (UniProt Q07343). Nature of the experiment: qHTS Assay for Inhibitors of PDE-IV (AID 607; active means well fitted activation curve with a large enough effect in the main read-out, with a control signal flat, not every such curve was filed as active; further: % of control where 0% means no effect). In outline:
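HEK293 ACTOne cells with CNG channel (1000/well), endogenous PDE4; membrane potential dye, compounds up to 22.9 uM final. Fluorescence Ex 535/Em 590; RO 20-1724 (100 uM final) as reference.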

For experiment [19], the target named is Cytochrome P450 2C9 (Homo sapiens) (UniProt P11712). Nature of the experiment: qHTS Assay for Inhibitors and Substrates of Cytochrome P450 2C9 (AID 883). Further: potency means the concentration at half of the fitted maximal effect; nearly all actives have a fitted effect of over 60% in size. In outline: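 CYP2C9 deoxyluciferin hydroxylation, 37C, 60 min with NADPH regeneration; 10nM enzyme, 100uM Luciferin-H (KM). Glo detection reagent stopped reaction; luminescence normalized to sulphaphenazole (57uM) full inhibition.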
Cytochrome P450 2C9 (Homo sapiens), sequence (P11712 whole entry, looked up): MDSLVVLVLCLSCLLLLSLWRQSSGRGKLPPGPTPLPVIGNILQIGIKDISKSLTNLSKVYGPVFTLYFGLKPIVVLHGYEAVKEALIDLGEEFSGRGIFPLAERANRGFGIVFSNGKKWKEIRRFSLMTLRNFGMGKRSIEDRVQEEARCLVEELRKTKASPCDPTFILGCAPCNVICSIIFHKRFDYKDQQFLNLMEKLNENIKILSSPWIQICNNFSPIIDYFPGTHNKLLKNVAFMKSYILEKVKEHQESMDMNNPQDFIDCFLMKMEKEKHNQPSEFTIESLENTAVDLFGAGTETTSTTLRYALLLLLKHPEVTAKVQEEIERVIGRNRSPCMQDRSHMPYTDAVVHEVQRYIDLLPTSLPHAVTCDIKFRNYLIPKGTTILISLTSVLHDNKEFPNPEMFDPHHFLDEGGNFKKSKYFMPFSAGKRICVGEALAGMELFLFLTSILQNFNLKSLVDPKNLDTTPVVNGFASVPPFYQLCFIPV

Experiment [20] has as its target Cytochrome P450 2C19 (Homo sapiens) (UniProt P33261). Nature of the experiment: qHTS Assay for Inhibitors and Substrates of Cytochrome P450 2C19 (AID 899). Further: potency means the concentration at half of the fitted maximal effect; nearly all actives have a fitted effect of over 60% in size. In outline: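 In 50mM KPO4, the reaction held 5nM enzyme and KM-level (10uM) Luciferin-H EGE; it ran 60 min at 37C after NADPH regeneration and a 10 min compound preincubation. Luminescence values were scaled to 57uM ketoconazole as complete inhibition.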

Experiment [21] is described as follows: qHTS Assay for Identification of Small Molecule Agonists for Thrombopoietin (TPO) Signaling Pathway (AID 917). Further: potency means the concentration at half of the fitted maximal effect. In outline: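 Murine Ba/F3 cells stably expressing human TPO receptor and a Glycoprotein IIb promoter–luciferase reporter were IL-3-starved overnight, then treated with compounds plus TPO (26 pM final, its EC50) for 24 hrs at 37 C; luminescence was read.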

Experiment [22] concerns the target Muscarinic acetylcholine receptor M1 (Rattus norvegicus) (UniProt P08482). As to the kind of experiment: qHTS Assay for Antagonists of Acetylcholine Muscarinic M1 Receptor: Measurement of IP-One Response (AID 944). Further: potency means the concentration at half of the fitted maximal effect; nearly all actives have a fitted effect of over 75% in size. In outline:
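CHO cells expressing rat M1 receptor, recovered overnight, were pre-incubated 10 min with compound, then stimulated 30 min with carbachol at EC80 (200 nM) in LiCl-containing buffer, pH 7.4. IP1 accumulation was read by HTRF (620/665 nm).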

Experiment [23] deals with Pyruvate kinase (Leishmania mexicana) (UniProt Q27686). Nature of the experiment: qHTS Validation Assay for Inhibitors of Leishmania Mexicana Pyruvate Kinase (AID 945). Further: potency means the concentration at half of the fitted maximal effect. Put shortly: (§1)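 LmPYK E451W 0.2 nM; 0.5 mM PEP, 0.1 mM ADP, 7 mM MgCl2, 50 mM KCl, imidazole pH 7.2, 0.01% Tween 20, 0.05% BSA; 1 h RT; PKLight luminescence; DMSO-normalized.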
Pyruvate kinase (Leishmania mexicana), sequence (Q27686 2-499 E452W): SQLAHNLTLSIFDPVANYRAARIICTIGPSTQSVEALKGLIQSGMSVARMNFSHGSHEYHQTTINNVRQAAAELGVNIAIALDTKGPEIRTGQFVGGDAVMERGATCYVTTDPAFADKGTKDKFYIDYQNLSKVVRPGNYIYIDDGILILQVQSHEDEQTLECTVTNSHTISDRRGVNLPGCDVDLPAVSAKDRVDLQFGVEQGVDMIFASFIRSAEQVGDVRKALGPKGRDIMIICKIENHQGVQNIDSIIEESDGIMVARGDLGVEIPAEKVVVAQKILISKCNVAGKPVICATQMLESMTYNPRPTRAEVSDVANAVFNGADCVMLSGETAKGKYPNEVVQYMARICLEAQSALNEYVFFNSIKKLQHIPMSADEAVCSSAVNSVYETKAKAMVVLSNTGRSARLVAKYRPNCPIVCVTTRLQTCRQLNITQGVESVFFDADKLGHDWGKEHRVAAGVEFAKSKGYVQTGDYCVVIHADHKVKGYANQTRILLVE
For experiment [24], the target named is Pyruvate kinase PKM (Homo sapiens) (UniProt P14618). Nature of the experiment: qHTS Assay for Activators of Human Muscle Pyruvate Kinase (AID 954; active means well fitted curve in the direction sought with a large enough effect, not every such curve was filed as active;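 further: 0% = uninhibited enzyme and -100% = no enzyme or full thiadiazolimine inhibition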). Put shortly: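 Purified human PKM2 (0.1 nM) with 0.5 mM PEP (Km) and 0.1 mM ADP in 50 mM imidazole pH 7.2, KCl, MgCl2, 1 h at room temperature; ATP formed read by coupled luciferase luminescence. Normalized to no-enzyme/110 uM thiadiazolimine inhibition; 0.3 nM enzyme column for activation.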
Pyruvate kinase PKM (Homo sapiens), sequence (P14618 whole entry, looked up): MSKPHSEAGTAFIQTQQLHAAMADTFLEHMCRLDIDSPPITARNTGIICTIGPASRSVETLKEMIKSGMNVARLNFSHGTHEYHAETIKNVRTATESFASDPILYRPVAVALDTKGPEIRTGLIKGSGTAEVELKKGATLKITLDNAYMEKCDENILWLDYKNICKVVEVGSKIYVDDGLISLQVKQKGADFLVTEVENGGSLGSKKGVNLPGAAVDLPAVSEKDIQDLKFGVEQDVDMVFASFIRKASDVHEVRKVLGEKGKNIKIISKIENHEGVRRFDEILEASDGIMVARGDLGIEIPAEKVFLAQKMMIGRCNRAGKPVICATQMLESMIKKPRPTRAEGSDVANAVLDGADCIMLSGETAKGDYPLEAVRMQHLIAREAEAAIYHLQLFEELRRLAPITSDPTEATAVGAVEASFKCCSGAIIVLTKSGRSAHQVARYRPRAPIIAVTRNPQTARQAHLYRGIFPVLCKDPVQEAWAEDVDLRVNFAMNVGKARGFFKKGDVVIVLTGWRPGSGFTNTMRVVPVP

For experiment [25] the target is unchanged. Nature of the experiment: qHTS Assay for Inhibitors of Human Muscle Pyruvate Kinase (AID 958). As to conditions: purified human PKM enzyme activity. Put shortly:
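Compound pinned into substrate mix (0.5 mM PEP, 0.1 mM ADP), then 0.1 nM PKM2 added; 1 h, RT. Stop/detection luciferase reagent added, luminescence read. Normalized to no-inhibition and no-enzyme or reference-inhibitor controls.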

The target of experiment [26] is Pyruvate kinase (Leishmania mexicana) (UniProt Q27686). As to the kind of experiment: qHTS Validation Assay for Activators of Leishmania Mexicana Pyruvate Kinase (AID 959). In outline: as §1
The target of experiment [27] is Alpha-galactosidase A (Homo sapiens) (UniProt P06280). Nature of the experiment: Counterscreen for Glucocerebrosidase Inhibitors: qHTS Assay for Human alpha-Galactosidase at pH 4.5 (AID 992). Further: 0% is about no effect. Put shortly:
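Human enzyme (2 nM) with 80 uM 4-methylumbelliferyl alpha-D-galactopyranoside in 50 mM citric acid, 0.005% Tween-20, pH 4.5, 20 min at room temperature. Compounds 0.7 nM–77 uM; fluorescence Ex 365/Em 440 after pH 10 stop; AC50 from Hill fits.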

Experiment [28] addresses alpha-glucosidase (Oryza sativa, rice) (UniProt Q653V4). Nature of the experiment: Counterscreen for Glucocerebrosidase Inhibitors: qHTS Assay for Rice alpha-Glucosidase at pH 5.0 (AID 997).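 Further: 0% = full activity with enzyme and -100% = basal without enzyme.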 Put shortly:
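Rice alpha-glucosidase (4 nM final) with 400 uM 4-methylumbelliferyl-alpha-D-glucopyranoside in citrate buffer pH 5.0, 20 min at room temperature, stopped at pH 10; fluorescence 365/440 nm, compounds 0.7 nM–77 uM, AC50 from Hill fits.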

The nature of experiment [29]: Cell Viability qHTS for small molecule stabilizers of the endoplasmic reticulum resident proteome (AID 1508629).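 Further: human SH-SY5Y neuroblastoma cells carrying the GLuc-SERCaMP reporter; compound exposure about 46 h in total before the viability read; on the % scale 0 is the no-effect control and ±100 the full control effect.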 As to conditions: cell viability counter-screen, 100 nM thapsigargin for final 4 h.

Molecules are shown by their SMILES. Where “and” joins values, the source holds several entries; their conditions need not be identical. Equal values may be shown once. Records with an inconclusive call do not appear. Calls of active or inactive are those of the source. Unless noted, the call rests on the fitted dose curve; in most records, active means well fitted curve in the direction sought with a large enough effect; inconclusive means small, poorly fitted or top-dose-only effect, or another doubt; inactive means no such curve, though single readings can be large; an effect the other way counts as inactive or inconclusive.

The values that follow come from PubChem BioAssay (NCATS).

Cytochrome P450 1A2 (Homo sapiens), sequence (P05177 whole entry, looked up): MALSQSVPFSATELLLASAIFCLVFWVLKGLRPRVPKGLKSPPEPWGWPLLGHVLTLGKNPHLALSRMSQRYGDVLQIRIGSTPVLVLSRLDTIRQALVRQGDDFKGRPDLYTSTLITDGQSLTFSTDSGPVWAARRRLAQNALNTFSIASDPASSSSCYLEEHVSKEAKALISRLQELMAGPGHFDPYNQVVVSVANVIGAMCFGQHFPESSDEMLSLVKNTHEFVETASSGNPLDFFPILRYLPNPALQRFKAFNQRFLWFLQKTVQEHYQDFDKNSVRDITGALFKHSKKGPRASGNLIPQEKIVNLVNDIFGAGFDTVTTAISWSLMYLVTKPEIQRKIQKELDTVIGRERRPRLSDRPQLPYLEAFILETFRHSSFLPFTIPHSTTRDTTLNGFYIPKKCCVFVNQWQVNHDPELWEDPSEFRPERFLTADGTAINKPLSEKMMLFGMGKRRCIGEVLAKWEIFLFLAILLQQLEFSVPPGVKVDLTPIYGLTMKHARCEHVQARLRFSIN
DNA dC->dU-editing enzyme APOBEC-3G (Homo sapiens), sequence (Q9HC16 whole entry, looked up): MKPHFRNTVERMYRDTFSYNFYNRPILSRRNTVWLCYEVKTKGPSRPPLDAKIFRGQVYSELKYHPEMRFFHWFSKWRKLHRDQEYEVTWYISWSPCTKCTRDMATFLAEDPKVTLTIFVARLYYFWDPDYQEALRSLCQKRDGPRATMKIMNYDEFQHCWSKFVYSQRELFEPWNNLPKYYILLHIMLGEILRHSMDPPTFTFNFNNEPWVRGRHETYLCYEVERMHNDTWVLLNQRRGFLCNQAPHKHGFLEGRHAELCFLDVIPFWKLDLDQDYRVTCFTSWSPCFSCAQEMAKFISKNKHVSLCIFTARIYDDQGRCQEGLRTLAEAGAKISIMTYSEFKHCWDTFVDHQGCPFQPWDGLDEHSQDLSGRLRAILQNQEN
Cytochrome P450 3A4 (Homo sapiens), sequence (P08684 whole entry, looked up): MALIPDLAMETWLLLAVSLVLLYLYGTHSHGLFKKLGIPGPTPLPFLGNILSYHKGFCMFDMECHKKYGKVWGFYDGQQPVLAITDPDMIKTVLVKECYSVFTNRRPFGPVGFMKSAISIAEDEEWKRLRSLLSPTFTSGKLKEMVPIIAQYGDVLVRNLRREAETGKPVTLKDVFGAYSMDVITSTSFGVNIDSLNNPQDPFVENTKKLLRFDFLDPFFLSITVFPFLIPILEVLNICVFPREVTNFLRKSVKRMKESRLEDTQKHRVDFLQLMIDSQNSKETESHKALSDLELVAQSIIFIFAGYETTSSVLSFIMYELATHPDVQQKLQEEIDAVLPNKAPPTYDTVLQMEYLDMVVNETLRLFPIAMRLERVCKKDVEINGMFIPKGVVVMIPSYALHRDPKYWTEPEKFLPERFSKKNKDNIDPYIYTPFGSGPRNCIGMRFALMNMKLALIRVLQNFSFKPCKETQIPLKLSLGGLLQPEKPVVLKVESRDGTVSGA
3',5'-cyclic-AMP phosphodiesterase 4B (Homo sapiens), sequence (Q07343 whole entry, looked up): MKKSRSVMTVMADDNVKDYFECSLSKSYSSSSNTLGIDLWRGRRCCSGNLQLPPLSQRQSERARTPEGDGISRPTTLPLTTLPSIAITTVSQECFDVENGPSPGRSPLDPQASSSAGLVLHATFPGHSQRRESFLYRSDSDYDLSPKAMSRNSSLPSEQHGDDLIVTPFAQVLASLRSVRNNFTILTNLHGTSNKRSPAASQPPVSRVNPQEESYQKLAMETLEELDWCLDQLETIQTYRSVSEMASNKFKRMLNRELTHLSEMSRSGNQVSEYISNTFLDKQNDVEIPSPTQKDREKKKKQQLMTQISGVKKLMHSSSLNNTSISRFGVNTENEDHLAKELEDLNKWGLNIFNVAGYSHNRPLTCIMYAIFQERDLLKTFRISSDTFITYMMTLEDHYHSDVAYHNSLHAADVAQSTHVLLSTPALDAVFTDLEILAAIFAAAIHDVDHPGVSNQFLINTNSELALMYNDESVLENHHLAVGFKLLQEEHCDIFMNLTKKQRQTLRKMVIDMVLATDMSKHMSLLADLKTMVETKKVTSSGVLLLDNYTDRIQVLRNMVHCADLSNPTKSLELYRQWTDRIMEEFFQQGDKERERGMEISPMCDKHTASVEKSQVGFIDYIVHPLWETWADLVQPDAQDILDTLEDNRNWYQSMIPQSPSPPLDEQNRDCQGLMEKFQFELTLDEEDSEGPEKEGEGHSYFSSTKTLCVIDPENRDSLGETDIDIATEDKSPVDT

Consider `CC1CCC(C(C)C)C(P(=O)(c2ccccc2)c2ccccc2)C1` (configuration not stated), for which the Potency result in experiment [1] and in experiment [2] was “inactive” in each case.

Regarding `CC(=O)OCOC(c1ccc2ccccc2c1)P(=O)(OCOC(C)=O)OCOC(C)=O` (configuration not stated), the Potency entry in [1] and in experiment [2] was “inactive” each time.

Take `CNc1cc2c(Nc3cccc(Br)c3)ncnc2cn1`: the Potency result in [1] and in experiment [10] was “inactive” in each case. Besides, the Potency is 35.5 µM (active) in experiment [3], 14.6 µM (active) in experiment [4], 20.6 µM (active) in experiment [5] and 30.4 µM (active) in experiment [7]. Also, the activity in experiment [6] was -38.7%; in experiment [8], -23.8%; in [9], -74.4%.

With `COc1ccc(Cl)cc1N=Nc1ncc[nH]1`, the Potency in experiment [11] is 631 nM (active); in [12] it was > 46 µM (inactive); in [13], > 46 µM (inactive); in experiment [16] it was 2.51 µM (active). The Potency result in [14], in [15], in [17], in experiment [1] and in [3] was “inactive” in each case.

For the compound `CN(C)c1ccc(/C=C2/C(=O)Nc3ccccc32)cc1`, the Potency in [11] was 398 nM (active) and 100 nM (active); in experiment [12] it was > 46 µM (inactive); in experiment [13] it was > 46 µM (inactive); in [14] it was 5.01 µM (active); in experiment [19] it was 5.01 µM (active); in [20], 20 µM (active). Further, the Potency in experiment [21] was 0.0631 µM (active); in [22] it was 14.1 µM (active); in experiment [23], 3.16 µM (active); in experiment [25] it was 3.16 µM (active); in experiment [17], 26.6 µM (active); in experiment [3], 35.5 µM (active). The Potency result in [18], in experiment [15], in experiment [26] and in experiment [1] was “inactive” each time. The outcome in experiment [24], in experiment [27] and in [28] was “inactive” each time. For the same compound, in [29], the max response was 8.84% (inactive).
